Experimental data published in the supplement of paper PMC11417369.
Whole data set: some 25,000 sequences, median “ln(normalized median fluorescence intensity)” near 7.1, cut for the highest 2% near 10. This excerpt belongs to a sample that is enriched for the highest values.

tested on: PfSIP2 AP2 domain 1 (GST-tagged); assay: gcPBM binding intensity (ln(normalized median fluorescence intensity)); higher = stronger DNA binding
Summary of the method: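 Binding intensity is the highest Masliner-normalised natural-log median intensity over replicate spots in either probe orientation. To obtain it, GST-tagged P. falciparum DNA-binding domains made in E. coli were incubated for 1 h on an Agilent 4 × 180k array of primer-extended double-stranded 36-bp intergenic genomic probes plus negative controls. Detection used Alexa488 anti-GST antibody with scanning at 488 nm.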

Going from “GAAAGGAAAAGTTGAACACACAAAGTAAACTATAAG [CACACA_site3535]” to “TCTATTAACTGATGTGCATGTTATAACCTAGAAGTA [TGCATGCA_site359]”, the “gcPBM binding intensity (ln)” value rises from 6.7 to 7.42.

Compared with “TAAAAGTATTCCTTTTGTACATATAATGAAAACAAT [XGTACX_site2069]”, “TGATAAAATATTAAATTATTTCTTTATTTAAAGATT [CACACA_negctrl_site370]” is lower in “gcPBM binding intensity (ln)” value: 6.8 for the first, 6.67 for the second.

Going from “AAGATAAATTATTATAAATCAATTGTGCCAACAATA [CACACA_negctrl_site144]” to “ATTATAAAAATATCGTGTACATATTTTTTAAAATAA [XGTACX_site5072]”, the “gcPBM binding intensity (ln)” value rises from 6.69 to 7.12.

Compared with “TTATACCATATTTATAGTACGTACAAATAAATCAAT [XGTACX_site4975]”, “TTAATCCACAGACACACACACACAAAATAAAATACA [CACACA_site244]” is lower in “gcPBM binding intensity (ln)” value: 7.3 for the first, 7.22 for the second.

Going from “AAGATCGCATGAAATGAACACACATAAAAAAAATAT [CACACA_site9353]” to “TTTTGTTCATACAAATTGGAACAAGACAAAAATATA [XGTACX_negctrl_site327]”, the “gcPBM binding intensity (ln)” value rises from 7.05 to 7.16.

First: AAGACAATATATGCAGTGCATATACATACATATATA
Second: AAATTGAGACAACAGGTGCATATAAATATACAGTGT [GTGCAC_site9634]
The “gcPBM binding intensity (ln)” value of the first is lower: 8.3 for the first, 10.6 for the second.

Going from “ATATATTTAAAAAAATGTACAAATCATAAATGCAAG [XGTACX_site4230]” to “ATACATATTAACAAGGTGCAAATGGATTTCATAAAA [GTGCAC_site9775]”, the “gcPBM binding intensity (ln)” value rises from 7.07 to 10.7.

Going from “AATACATATTCAAAGGTGCAAAATAAAAATATACAT [GTGCAC_site9743]” to “ATACATTCAAAATATACACACATATATATATAATAT [CACACA_site950]”, the “gcPBM binding intensity (ln)” value falls from 11 to 7.13.

First: ATAACATTCATATTCACACAAAAATATACTACATAG [CACACA_site4529]
Second: TATATACATGTGAGAGTGCATATAGACATAAAAAAT
The “gcPBM binding intensity (ln)” value of the first is lower: 7.09 for the first, 8.96 for the second.

Going from “TATATTGCAAAAAGTACACACATAAATAAATACATA [CACACA_site6589]” to “AATATACATAACAAGGTGCAAAAAATATTGTTCATA [GTGCAC_site9499]”, the “gcPBM binding intensity (ln)” value rises from 7.23 to 10.9.

First: ACAAGCTTTCATAAGGTGCAATGATTTAACAAAAAA [GTGCAC_site9726]
Second: AGAAAGGTGGTATTAAAAGAATAACCTATGAATAAA [GTGCAC_negctrl_site325]
The “gcPBM binding intensity (ln)” value of the first is higher: 10.1 for the first, 6.79 for the second.

First: CCATATAATATGAACAGTACACACAAAATAAATTCG [XGTACX_site7590]
Second: ATCAAAAAAAAAAAAAGTACACAAAATTTTTTATTA [XGTACX_site7986]
The “gcPBM binding intensity (ln)” value of the first is higher: 7.08 for the first, 6.88 for the second.

Going from “CTATTGTTAAATATAATACACACGTTTTTAAAAATA [CACACA_site2183]” to “GTTTAACTGTTTTATACACACAATGTATACAATAAA [CACACA_site2959]”, the “gcPBM binding intensity (ln)” value rises from 6.97 to 7.02.

First: TTTTTATAATAAAAAAATATAACTATATTAAGCCAC [CACACA_negctrl_site555]
Second: AATATATTTTCCTGCAAACACACATATAAATGTGTA [CACACA_site532]
The “gcPBM binding intensity (ln)” value of the first is higher: 7.1 for the first, 6.96 for the second.

First: TCAACCAAAACATAAGCATGCAATATATTTTTATAC [TGCATGCA_site560]
Second: TTTATAATTTATATCACACACATATATATATAGTAA [CACACA_site8]
The “gcPBM binding intensity (ln)” value of the first is higher: 7.16 for the first, 7.05 for the second.

Compared with “TTTCTATATAGATTTGCACACATAAAAATGCTTATA [CACACA_site2390]”, “ATATCGTGTGCATTAACACACATTTATTTGAATAAA [CACACA_site7162]” is higher in “gcPBM binding intensity (ln)” value: 7.18 for the first, 7.65 for the second.

First: ATCGGTAATATTAACACACACATTTATTTATATTTA [CACACA_site6638]
Second: ATATCGGGTGCATTAACACACATTTATTTGAATAAA [CACACA_site2350]
The “gcPBM binding intensity (ln)” value of the first is lower: 7.01 for the first, 11.7 for the second.

First: ATCGGTAATATTAACACACACATTTATATATATTTA [CACACA_site1084]
Second: ACATATCGGGTGCATTAACACACATTTATTTGAATA [CACACA_site8736]
The “gcPBM binding intensity (ln)” value of the first is lower: 7.2 for the first, 11.6 for the second.

Going from “AACATTTTAAATTATACACACATTTTGAATATATAT [CACACA_site3470]” to “TTTTTATTTTTTCAGTGTACATTTAAATTATCTTAT [XGTACX_site3905]”, the “gcPBM binding intensity (ln)” value falls from 7.2 to 6.98.

First: ATTATTATTATATATGCATGTAAAATATTAAAGTAC [TGCATGCA_site914]
Second: AATGAAAAATGTATCGTTAAAGGGTATCTTAAGGAT [XGTACX_negctrl_site222]
The “gcPBM binding intensity (ln)” value of the first is higher: 7.59 for the first, 6.84 for the second.

First: AGATCATAATATTATACACACATTATGTATATGTAA [CACACA_site1490]
Second: ACACATTATAACAAGGTGCAATTTTTATACACATGT [GTGCAC_site9866]
The “gcPBM binding intensity (ln)” value of the first is lower: 6.84 for the first, 10.4 for the second.

“TATAACACACAATGATGTACATTACATTATTTTTTA [XGTACX_site2076]” and “CATTAACATTTTATTACACACAATAATTTATAAGTA [CACACA_site4083]” are the same in “gcPBM binding intensity (ln)” value: 7.06 for the first, 7.06 for the second.

Going from “TAATTAGCATAATACACATGCATACATTTATATATA [TGCATGCA_site542]” to “ATCATAAATTATTATACACACAATACGTGACCTATT [CACACA_site1906]”, the “gcPBM binding intensity (ln)” value rises from 7.01 to 7.06.

Compared with “TATTGTTACTTTATATGTACTAATTAAACATATACA [XGTACX_site6363]”, “ATAACAAAATGAAGAGTGCATTACCAAGTGGGTAAA [GTGCAC_site9450]” is higher in “gcPBM binding intensity (ln)” value: 7.24 for the first, 8.64 for the second.

Going from “AAAAAATTATAAAAGTGTACATATATATATATATAT [XGTACX_site154]” to “TAAATTGGTGCAAAGTGTACATATATATCTTTCCTA [XGTACX_site5458]”, the “gcPBM binding intensity (ln)” value rises from 9.3 to 11.4.

First: TAGGTACATAAATTGGTGCAAAGTGTACATATATAT
Second: AACAATAAAAATAATTGTACAAGTCTAAAAAAAATT [XGTACX_site20]
The “gcPBM binding intensity (ln)” value of the first is higher: 9.97 for the first, 6.86 for the second.

First: TCGTGAATGATTTAAGTACACACCGGTATTTATTCA [CACACA_site1564]
Second: ACGTAAACATGTAGAAGGCATTACACAATGGTATAC [TGCATGCA_negctrl_site512]
The “gcPBM binding intensity (ln)” value of the first is lower: 6.74 for the first, 6.75 for the second.

Compared with “AAAAGAAAATTAAATTAACACACATAAATATATATA [CACACA_site8482]”, “TTTGTATAGTTGTAGGTGCATATCATTTTTAAATGT [GTGCAC_site9708]” is higher in “gcPBM binding intensity (ln)” value: 7.27 for the first, 10.4 for the second.

First: ACCATATAAAGTTAGGTGCATTTGTATGTATCTTAC
Second: ATATAATAAATGTAGGTGCATAAAAATATTTTGTTA [GTGCAC_site9780]
The “gcPBM binding intensity (ln)” value of the first is lower: 9.18 for the first, 10 for the second.
